Data from PubChem BioAssay AID1851 (National Center for Advancing Translational Sciences (NCATS), 2009).
Out of some 16,000 compounds screened, about 5,100 (32%) were called active. Roughly 25% stayed inconclusive and do not appear here. Calls follow the shape of the dose curve; as a rule, active = well fitted curve in the direction sought with a large enough effect; inconclusive = small, poorly fitted or top-dose-only effect, or effect the other way; inactive = no such curve, though single readings can be large or run the other way. The list shows a part of the results. Peptide text beside a SMILES is read from it.

target: Cytochrome P450 3A4 (Homo sapiens) (UniProt P08684); experiment: Cytochrome panel assay with activity outcomes; conditions: recombinant CYP, pro-luciferin dealkylation, luminescence, p450-cyp3a4; series mostly up to 57.1 µM
Sequence (P08684 whole entry, looked up): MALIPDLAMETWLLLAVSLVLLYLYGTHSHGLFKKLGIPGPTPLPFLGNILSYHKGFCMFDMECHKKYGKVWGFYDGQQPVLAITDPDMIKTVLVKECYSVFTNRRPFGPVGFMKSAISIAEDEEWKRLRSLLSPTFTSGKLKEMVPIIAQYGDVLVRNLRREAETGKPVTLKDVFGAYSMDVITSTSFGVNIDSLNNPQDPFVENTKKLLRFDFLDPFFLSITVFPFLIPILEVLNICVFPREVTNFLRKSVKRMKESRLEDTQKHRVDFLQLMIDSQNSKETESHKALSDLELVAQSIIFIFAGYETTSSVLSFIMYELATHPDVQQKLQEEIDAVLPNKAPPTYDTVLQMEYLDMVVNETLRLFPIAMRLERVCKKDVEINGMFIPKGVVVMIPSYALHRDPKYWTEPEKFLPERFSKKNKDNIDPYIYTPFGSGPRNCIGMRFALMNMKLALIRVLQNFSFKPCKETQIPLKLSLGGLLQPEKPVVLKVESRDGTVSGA
% is scaled to controls: 0 for no effect and ±100 for the full control effect.

Row | SMILES | AC50 | activity, negative = inhibition
1 | COc1ccc(NC(=O)CC#N)cc1OC | inactive | 
2 | COc1ccc(CCNC(=O)C2CCCN(Cc3nc(-c4cccc(Cl)c4)oc3C)C2)cc1OC (stereo not drawn) | 2 µM (active) | 
3 | O=C(c1cc(C(F)(F)F)cc(C(F)(F)F)c1)N1CCC[C@@]2(CCN(c3ccccn3)C2)C1 | 3.98 µM (active) | 
4 | Nc1[nH]n2c(=O)cc(-c3ccccc3)nc2c1N=Nc1ccccc1 |  | -10.8% [at 2.29 µM] (inactive)
5 | O=C(NCc1cccc(C(F)(F)F)c1)c1cc(Cl)cc(Cl)c1 | 14.1 µM (active) | 
6 | O=C1NCCc2c1[nH]c1ccccc21 |  | 17.8% [at 2.29 µM] (inactive)
7 | CN1CCN(c2ncc3nc(-c4ccccc4)c(=O)n(CCc4ccccc4)c3n2)CC1 | inactive | 
8 | COc1ccccc1-c1cncnc1N1CCN(C)CC1 | 2.51 µM (active) | 
9 | CC(C)CC(C(=O)NCC1CCCO1)N(C(=O)Cn1nnc(-c2ccc(F)cc2)n1)c1ccccc1F (stereo not drawn) | 14.1 µM (active) | 
10 | CCOc1ccc(CC(=O)Nc2sc(Cc3ccccc3)c(C)c2C(N)=O)cc1OCC | 20 µM (active) | 
11 | CN(C)c1ccc(-c2ccc3ncnc(NC4CC4)c3c2)cc1 | 3.16 µM (active) | 
12 | CC(C)NC(=O)CC(=O)N/N=C/c1ccc(Br)cc1 | inactive | 
13 | O=C1Nc2ccccc2C1=Nc1cccc2ncccc12 |  | -14.3% [at 11.4 µM] (inactive)
14 | CC(C)CCNC(=O)Cc1ccccc1[N+](=O)[O-] | inactive | 
15 | Cc1cc(C)c(O)c(Cc2cccc(Cc3cc(C)cc(C)c3O)c2O)c1 |  | 6.11% [at 11.4 µM] (inactive)
16 | Nc1nc(SCc2ccccc2Cl)cc(C(=O)O)n1 |  | -1.56% [at 11.4 µM] (inactive)
17 | CC(=O)N[C@@H](CC(=O)O)C(=O)N[C@@H](CCC(=O)O)C(=O)O (Ac-Asp-Glu-OH) | inactive | 
18 | COc1ccc(CN(CCC#N)C(=S)NC(=O)c2ccccc2)cc1 | 14.1 µM (active) | 
19 | Cc1cccc(CNc2ncncc2-c2ccc3c(c2)OCO3)c1 | 0.251 µM (active) | 
20 | CC(C)Cn1c(SCC(=O)c2c(N)n(C)c(=O)n(C)c2=O)nc2ccccc21 | 2.51 µM (active) | 
21 | CNc1cc(-c2ccccc2CN(C)C)ncn1 | inactive | 
22 | O=C1NCCN1Cc1cccc(Cl)c1 | inactive | 
23 | N#Cc1cccc(-c2nccc(NCc3ccccc3)n2)c1 | 12.6 µM (active) | 
24 | CC(=O)N(CC(O)CN(C(C)=O)c1c(I)c(C(=O)NC[C@@H](O)CO)c(I)c(C(=O)NC[C@@H](O)CO)c1I)c1c(I)c(C(=O)NC[C@@H](O)CO)c(I)c(C(=O)NC[C@@H](O)CO)c1I | inactive | 
25 | COc1ccc(Nc2ncc(C(=O)N3CCN(Cc4ccccc4)CC3)c3ccccc23)cc1 |  | -29.5% [at 2.29 µM] (inactive)

Row | SMILES | AC50 | activity, negative = inhibition
26 | O=C(CC(=O)c1ccncc1)c1ccccc1 | 3.16 µM (active) | 
27 | CCC(C)NCc1ccc(C(=O)OC)o1 (stereo not drawn) | inactive | 
28 | CCN(CC)S(=O)(=O)c1cccc2c(N(C)C)cccc12 | inactive | 
29 | Cc1cccc(CNc2ncncc2-c2ccccc2C)c1 | 0.398 µM (active) | 
30 | NC(=O)Nn1c(CCC(=O)O)ccc1-c1ccc(F)cc1 | inactive | 
31 | N=C(N)SCC(=O)O |  | -3.45% [at 11.4 µM] (inactive)
32 | Cc1cc2nnc(SCCCCN3C(=O)c4ccccc4C3=O)n2c2ccccc12 | 6.31 µM (active) | 
33 | C[C@@H](C[N+](C)(C)C)OC(N)=O | inactive | 
34 | CC1CC(OCC(O)CN2CCN(Cc3ccccc3)CC2)CC(C)(C)C1 (stereo not drawn) | 8.91 µM (active) | 
35 | O=C(O)[C@H]1CN(CCCP(=O)(O)O)CCN1 | inactive | 
36 | CS(=O)(=O)N1N=C(c2ccc(Br)cc2)CC1c1ccc2c(c1)OCO2 (stereo not drawn) | 1.78 µM (active) | 
37 | c1ccc(CN(CC2=NCCN2)c2ccccc2)cc1 | inactive | 
38 | CCOC(=O)c1c(-c2ccc(C)cc2)csc1NC(=O)C1CC=CCC1C(=O)O (stereo not drawn) |  | -2.99% [at 2.29 µM] (inactive)
39 | COc1cc(CNn2nnnc2N)ccc1OCc1c(Cl)cccc1Cl | 0.562 µM (active) | 
40 | Cc1cc(NC(=O)c2nn(C)c(C)c2[N+](=O)[O-])no1 | inactive | 
41 | CC(C)Cn1cnc2c(Sc3c([N+](=O)[O-])ncn3C)nc(N)nc21 |  | -7.97% [at 11.4 µM] (inactive)
42 | COc1cccc(N2C(=O)C(CC(=O)Nc3ccccc3)N(C3CCCCC3)C2=O)c1 (stereo not drawn) | 5.01 µM (active) | 
43 | COc1cccc(C(=O)/C=C/c2ccc(SC)cc2)c1 | 3.98 µM (active) | 
44 | CCOc1ccc(C(C)=O)cc1N1C(=O)C2C3C=CC(C3=C(C)C)C2C1=O (stereo not drawn) | 11.2 µM (active) | 
45 | C[C@H]1C2=C3C(CC[C@H]4C(OCc5ccc(F)cc5C(F)(F)F)OC[C@](C)([C@@H]34)N(C(=O)OC(C)(C)C)C2)C(CO)C1CO (stereo partly drawn) | 15.8 µM (active) | 
46 | O=C(O)CN=C1NC2(CCCC2)Cc2ccccc21 | inactive | 
47 | CC(C)NC(=O)N1CCC2(CC1)CCN(C(=O)c1ccco1)CC2 | inactive | 
48 | C[N+](C)(N)CCC[N+](C)(C)N |  | -4.61% [at 11.4 µM] (inactive)
49 | O=C(c1n[nH]c(=O)c2ccccc12)N1CCN(C2c3ccccc3-c3ccccc32)CC1 | 11.2 µM (active) | 
50 | COc1cc(=O)n(C)c2c(OC[C@@H](O)C(C)(C)O)cccc12 | inactive | 

Row | SMILES | AC50 | activity, negative = inhibition
51 | Cc1ccc(SCCNC(=O)c2ccc(C)c(S(=O)(=O)Nc3ccccc3C)c2)cc1 | 0.631 µM (active) | 
52 | Cc1ccc(Cc2cnc(NC(=O)c3cccs3)s2)cc1 | 7.94 µM (active) | 
53 | Cc1ccc(C2/C(=C(/O)c3ccc(Cl)cc3)C(=O)C(=O)N2CC2CCCO2)o1 (stereo not drawn) | inactive | 
54 | O=c1oc2cc(Oc3c([N+](=O)[O-])cc(C(F)(F)F)cc3[N+](=O)[O-])ccc2c2c1CCCC2 | 14.1 µM (active) | 
55 | COC(=O)[C@@]1(Cc2ccc(F)cc2)[C@H]2c3cc(C(=O)N4CCCC4)n(Cc4c(CO)[nH]cc(C)c4=O)c3C[C@H]2CN1C(=O)c1ccccc1 | 2 µM (active) | 
56 | Cc1cccc(CNc2ccnc(-c3cccc(C#N)c3)n2)c1 | 1.26 µM (active) | 
57 | C/C(CCN1CCc2nc(-c3ccccc3)c(-c3ccccc3)cc2C1)=N\O[C@@H](C)CN1CCCCc2nc(C)c(C)cc21 | 3.98 µM (active) | 
58 | COC(=O)c1ccc(NC(C)=O)o1 | inactive | 
59 | COc1ccc(OC)c(N(CC(=O)N2CCc3ccccc3C2)S(C)(=O)=O)c1 | inactive | 
60 | COCCNc1ncnc2ccc(-c3ccc(N(C)C)cc3)cc12 | 7.94 µM (active) | 
61 | CCOC(=O)N1CCN(C(=O)CSCc2ccc(Cl)cc2)CC1 | 4.47 µM (active) | 
62 | COc1ccccc1CNc1cc(-c2cccc(NS(C)(=O)=O)c2)ncn1 | 5.01 µM (active) | 
63 | CCNc1ncc2nc(CCc3ccccc3)c(=O)n(Cc3ccc(F)cc3)c2n1 | 2.51 µM (active) | 
64 | CC(=O)N1CCc2cc(S(=O)(=O)CCC(=O)Nc3c(C)n(C)n(-c4ccccc4)c3=O)ccc21 | inactive | 
65 | Cc1cc(N2CCOCC2)ccc1/C=C1\SC(=O)N(C(C)C)C1=O | inactive | 
66 | O=C(CSc1nc2ccccc2s1)N1c2ccccc2Sc2ccccc21 | 11.2 µM (active) | 
67 | Cc1cccc(CSc2cccc3cccnc23)c1 | inactive | 
68 | O=S(=O)(NCc1cn2ccsc2n1)c1ccc(Oc2ccccc2)cc1 | 11.2 µM (active) | 
69 | COc1ccc(OCc2nnc(SCC(=O)O)n2N)cc1 | inactive | 
70 | C#CCOC(=O)Nc1ccc(=O)n(Cc2c(Cl)cccc2Cl)c1 | inactive | 
71 | CO[C@H]1COC(=O)[C@H](C)NC(=O)C/C=C\[C@@H](C)[C@@H](NS(=O)(=O)c2ccc(C)cc2)COC(=O)C/C=C\[C@@H]1C | 3.98 µM (active) | 
72 | CCOC(=O)C1CCCN(C(=O)CSCc2ccccc2)C1 (stereo not drawn) | 25.1 µM (active) | 
73 | CCCCOc1ccc(-c2nnn(CC(=O)c3c[nH]c4ccccc34)n2)cc1 | inactive | 
74 | O=C(/C=C/c1ccc(Cl)cc1)NCCN1CCOCC1 | inactive | 
75 | O=C(OCc1ccc(Cl)cc1Cl)c1cccnc1Cl | inactive | 

Row | SMILES | AC50 | activity, negative = inhibition
76 | Cc1cc2c(nc1C)CCCN2C[C@@H](O)CN1CCN(C)CC1 |  | 0.272% [at 11.4 µM] (inactive)
77 | CCCCc1n[nH]c2c1/C(=N/O)CC(c1ccccc1)C2 (stereo not drawn) | 12.6 µM (active) | 
78 | O=C(CCCn1c(=S)[nH]c2cc3c(cc2c1=O)OCO3)N1CCN(c2ncccn2)CC1 | 2 µM (active) | 
79 | Cn1c(=O)c2[nH]c(-c3ccc(S(=O)(=O)O)cc3)nc2n(C)c1=O | inactive | 
80 | O=C(N/C(=C\c1cccs1)C(=O)N1CCCCCC1)c1ccccc1 | 7.94 µM (active) | 
81 | COc1ncc2nc(-c3cccs3)c(=O)n(Cc3ccc(F)cc3)c2n1 | 3.16 µM (active) | 
82 | CCC1CCc2c(c3ccccc3[nH]c2=O)O1 (stereo not drawn) |  | -20.1% [at 2.29 µM] (inactive)
83 | CCc1ccc(NC(=O)c2cc(C(C)C)on2)cc1 | inactive | 
84 | C[N+](C)(C)c1ncnc2c1ncn2[C@@H]1CCCCO1 |  | -9.49% [at 11.4 µM] (inactive)
85 | O=C(OCc1cccc(F)c1)c1ccc2c(c1)-c1ccccc1C2=O | inactive | 
86 | CCC(=O)N1CCN(C(=O)c2ccccc2)CC1 | inactive | 
87 | CC1(C)CC(=O)C2=C(C1)N(c1ccc(F)cc1)C(N)=C(C#N)C2c1cccs1 (stereo not drawn) | 1 µM (active) | 
88 | CC1=C(C(=O)N2CCCCCC2)C2(CCC(C)CC2)OC1=O (stereo not drawn) | 11.2 µM (active) | 
89 | Cc1cnc(CNc2ncncc2-c2cccc(NS(C)(=O)=O)c2)cn1 | 3.16 µM (active) | 
90 | O=[N+]([O-])c1cccc(-c2nc(-c3ccccc3)c(-c3cccs3)[nH]2)c1 |  | -13.1% [at 2.29 µM] (inactive)
91 | COC(=O)c1cc(NS(=O)(=O)c2ccc(N3CCCCC3)c([N+](=O)[O-])c2)cc(C(=O)OC)c1 | 2 µM (active) | 
92 | O=C(Nc1ccccc1)N1CCCC(c2nc(-c3ccc(F)cc3)no2)C1 (stereo not drawn) | 14.1 µM (active) | 
93 | O=C(C1CCCN(S(=O)(=O)c2cccc3nsnc23)C1)N1CC=C(c2ccccc2)CC1 (stereo not drawn) | 6.31 µM (active) | 
94 | Cc1ccc(S(=O)(=O)N[C@H](CO)C(=O)O)cc1 |  | -3.82% [at 11.4 µM] (inactive)
95 | COc1ccc(-c2c(C)oc3c(CN4CCN(CCO)CC4)c(O)ccc3c2=O)cc1OC |  | -0.572% [at 11.4 µM] (inactive)
96 | CC1(C)S[C@@H]2[C@H](NC(=O)[C@@H](N)c3ccc(O)cc3)C(=O)N2[C@H]1C(=O)O | inactive | 
97 | Cc1ccc(NC(=O)c2c(C(F)(F)F)nn(C)c2SCc2cccc(C(F)(F)F)c2)cc1C | 3.16 µM (active) | 
98 | C[C@@](O)(CNS(=O)(=O)c1ccccc1)c1ccccc1 |  | -21.9% [at 11.4 µM] (inactive)
